In the supplement of paper PMC12024424:
Counter-ions that a name gives are not always drawn.

Experiments:
[1] = tested on: Staphylococcus aureus Sa2 (MRSA, cystic fibrosis isolate); assay: growth reduction vs untreated control (OD550); higher = stronger antibacterial activity; details: 0.1 mM; 24 h
Procedure: (§1)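 Single-dose screen of the MedChem Express Drug Repurposing Library (0.1 mM, 1% DMSO) against planktonic MRSA S. aureus Sa2 (CF isolate) in TSB in 96-well plates, 37 °C aerobic, 24 h. Assays were run in triplicate and repeated twice.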

[2] = tested on: Staphylococcus aureus Sa2 (MRSA, cystic fibrosis isolate); assay: growth reduction vs untreated control (viable cell count); higher = stronger antibacterial activity; extreme values may be limits of the assay; details: 0.1 mM; 24 h
Procedure: as §1

Compound	growth reduction [1]	growth reduction [2]
CC1CS(=O)(=O)CCN1/N=C/c1ccc([N+](=O)[O-])o1 (centres undefined) [Nifurtimox]	100%	100%
Cc1cc(C2CCCCC2)n(O)c(=O)c1 [Ciclopirox (olamine)]	99.3%	100%
O=C(O)Cc1ccc(Cc2cc(-c3cccc(Cl)c3)nc(C(F)(F)F)c2)cc1	100%	100%
C=CCNc1c(O)cc2c(O)c1C[C@@H](C)C[C@H](OC)[C@H](O)[C@@H](C)/C=C(\C)[C@H](OC(N)=O)[C@@H](OC)/C=C\C=C(/C)C(=O)N2 [Retaspimycin (Hydrochloride)]	100%	100%
Clc1ccc(COC(Cn2ccnc2)c2ccc(Cl)cc2Cl)c(Cl)c1 (centres undefined) [Miconazole (nitrate)]	100%	100%
C[C@H]1CNCCCN1S(=O)(=O)c1cccc2cncc(F)c12 [Ripasudil]	100%	100%
CCOC(=O)C1=C(C)NC(C)=C(C(=O)OC)C1c1cccc(Cl)c1Cl (centres undefined) [Felodipine]	100%	100%
Cc1ccc(Cl)c(Nc2ccccc2C(=O)O)c1Cl [Meclofenamate (sodium)]	97.2%	99%
COc1cc2/c(=N/c3ccc(Br)cc3F)nc[nH]c2cc1OCC1CCN(C)CC1 [Vandetanib]	100%	100%
CC(C)(C)c1cc(-c2cc(-c3ccc(C(=O)O)cc3)ccc2OCCO)ccc1N1CCCC1 [Trifarotene]	100%	100%
CC(C)/N=c1\cc2n(-c3ccc(Cl)cc3)c3ccccc3nc-2cc1Nc1ccc(Cl)cc1 [Clofazimine]	100%	100%
C=C(C)[C@@H]1CC[C@]2(C(=O)O)CC[C@]3(C)[C@H](CC[C@@H]4[C@@]5(C)CC[C@H](OC(=O)CC(C)(C)C(=O)O)C(C)(C)[C@@H]5CC[C@]43C)[C@@H]12 [Bevirimat]	96.7%	100%
C=CC[C@@H]1/C=C(\C)C[C@H](C)C[C@H](OC)[C@H]2O[C@@](O)(C(=O)C(=O)N3CCCC[C@H]3C(=O)O[C@H](/C(C)=C/[C@@H]3CC[C@@H](O)[C@H](OC)C3)[C@H](C)[C@@H](O)CC1=O)[C@H](C)C[C@@H]2OC [Tacrolimus (monohydrate)]	100%	100%
CC[C@H](C)C(=O)O[C@H]1C[C@@H](C)C=C2C=C[C@H](C)[C@H](CC[C@@H]3C[C@@H](O)CC(=O)O3)[C@H]21 [Lovastatin]	100%	100%
C[C@@H](OC[C@@]1(c2ccccc2)CC[C@]2(CCC(=O)N2)CN1)c1cc(C(F)(F)F)cc(C(F)(F)F)c1 [Rolapitant]	100%	100%
CCCCCCCC/C=C/CCCCCCCC(=O)OC[C@H]1O[C@@H](n2ccc(N)nc2=O)C(F)(F)[C@@H]1O [Gemcitabine (elaidate)]	100%	100%
O=C(O)Cc1ccccc1Nc1c(Cl)cccc1Cl [Diclofenac (diethylamine)]	100%	100%
CNC(=O)c1cc(Oc2ccc(NC(=O)Nc3ccc(Cl)c(C(F)(F)F)c3)cc2)ccn1 [Sorafenib]	93.5%	100%
C[C@@H](O[C@H]1OCCN(Cc2n[nH]c(=O)[nH]2)[C@H]1c1ccc(F)cc1)c1cc(C(F)(F)F)cc(C(F)(F)F)c1 [Aprepitant]	98.2%	100%
C[C@H](CCC(=O)O)[C@H]1CC[C@H]2[C@@H]3CC[C@@H]4C[C@H](O)CC[C@]4(C)[C@H]3C[C@H](O)[C@]12C [Deoxycholic acid]	98.3%	100%
COC(=O)C1=C(C)NC(C)=C(C(=O)OC(C)C)C1c1cccc2nonc12 (centres undefined) [Isradipine]	100%	100%
Cc1cc(-c2nc(CN3CCNCC3)no2)cc2c1C(=O)N(Cc1ccc(OC(F)(F)F)cc1)C2	100%	100%
C=CCc1ccc(O)c(-c2cc(CC=C)ccc2O)c1 [Magnolol]	100%	100%
O=c1ccc2ccc(O)c(O)c2o1 [Daphnetin]	94.5%	98%
O=C(Nc1ccccc1)c1ccccc1O [Salicylanilide]	91.4%	93%
NC(N)=NC(=O)c1nc(Cl)c(N2CCCCCC2)nc1N [5-(N,N-Hexamethylene)-amiloride]	100%	100%
CCOC(=O)[C@H](CCc1ccccc1)N[C@@H](C)C(=O)N1[C@H](C(=O)O)C[C@@H]2CCC[C@@H]21 [Ramipril]	92.1%	92%
